Assay [1] concerns the target Mitogen-activated protein kinase 3 (Homo sapiens) (UniProt P27361). The conditions noted are these: at 1 µM.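 Further: values are mean percent inhibition of MAPK3.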
Assay [2] addresses SRSF protein kinase 3 (Homo sapiens) (UniProt Q9UPE1). The conditions noted are these: at 0.1 µM.
For assay [3] the target is unchanged. The conditions noted are these: at 1 µM.
For assay [4], the target named is Mitogen-activated protein kinase 14 (Homo sapiens) (UniProt Q16539). The conditions noted are these: at 0.1 µM.
The target is the same in assay [5]. The conditions noted are these: at 1 µM.
Assay [6] addresses Mitogen-activated protein kinase 11 (Homo sapiens) (UniProt Q15759). The conditions noted are these: at 0.1 µM.
Assay [7] has the same target. The conditions noted are these: at 1 µM.
Assay [8] concerns the target T1, Mitogen-activated protein kinase 13 (Homo sapiens) (UniProt O15264).
T1 sequence (whole entry): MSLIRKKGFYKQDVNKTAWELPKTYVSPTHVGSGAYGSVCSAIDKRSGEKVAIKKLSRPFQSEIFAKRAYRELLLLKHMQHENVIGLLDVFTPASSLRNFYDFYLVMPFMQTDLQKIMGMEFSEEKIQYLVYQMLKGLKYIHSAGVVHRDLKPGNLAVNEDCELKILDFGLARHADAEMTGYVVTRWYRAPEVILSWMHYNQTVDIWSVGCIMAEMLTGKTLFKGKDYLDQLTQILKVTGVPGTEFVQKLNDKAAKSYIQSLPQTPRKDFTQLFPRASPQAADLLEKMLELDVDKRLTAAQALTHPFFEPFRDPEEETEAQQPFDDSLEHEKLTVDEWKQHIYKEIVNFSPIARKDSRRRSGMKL
The conditions noted are these: at 0.1 µM.

Assay [9] has as its target T1, Mitogen-activated protein kinase 13 (Homo sapiens). The conditions noted are these: at 1 µM.
Assay [10] deals with T2, Mitogen-activated protein kinase 12 (Homo sapiens) (UniProt P53778).
T2 sequence (whole entry): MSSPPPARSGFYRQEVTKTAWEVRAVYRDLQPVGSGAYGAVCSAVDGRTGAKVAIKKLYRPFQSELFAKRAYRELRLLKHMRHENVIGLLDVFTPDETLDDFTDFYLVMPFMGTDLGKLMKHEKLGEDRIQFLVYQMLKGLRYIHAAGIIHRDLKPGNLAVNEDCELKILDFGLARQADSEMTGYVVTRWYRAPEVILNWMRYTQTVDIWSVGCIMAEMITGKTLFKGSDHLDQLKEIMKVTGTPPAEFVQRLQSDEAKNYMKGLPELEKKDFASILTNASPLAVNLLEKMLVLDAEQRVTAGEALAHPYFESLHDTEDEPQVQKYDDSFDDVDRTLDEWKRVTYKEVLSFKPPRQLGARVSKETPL
The conditions noted are these: at 0.1 µM.

The target in assay [11] is T2, Mitogen-activated protein kinase 12 (Homo sapiens). The conditions noted are these: at 1 µM.
Assay [12] has as its target SRSF protein kinase 1 (Homo sapiens) (UniProt Q96SB4). The conditions noted are these: at 0.1 µM.
Assay [13] shares this target. The conditions noted are these: at 1 µM.
The target of assay [14] is Phosphatidylinositol 4,5-bisphosphate 3-kinase catalytic subunit alpha isoform (Homo sapiens) (UniProt P42336). The conditions noted are these: at 0.1 µM.
Assay [15] has the same target. The conditions noted are these: at 1 µM.
Assay [16] deals with T3, Phosphatidylinositol 4,5-bisphosphate 3-kinase catalytic subunit delta isoform (Homo sapiens) (UniProt O00329).
T3 sequence (whole entry): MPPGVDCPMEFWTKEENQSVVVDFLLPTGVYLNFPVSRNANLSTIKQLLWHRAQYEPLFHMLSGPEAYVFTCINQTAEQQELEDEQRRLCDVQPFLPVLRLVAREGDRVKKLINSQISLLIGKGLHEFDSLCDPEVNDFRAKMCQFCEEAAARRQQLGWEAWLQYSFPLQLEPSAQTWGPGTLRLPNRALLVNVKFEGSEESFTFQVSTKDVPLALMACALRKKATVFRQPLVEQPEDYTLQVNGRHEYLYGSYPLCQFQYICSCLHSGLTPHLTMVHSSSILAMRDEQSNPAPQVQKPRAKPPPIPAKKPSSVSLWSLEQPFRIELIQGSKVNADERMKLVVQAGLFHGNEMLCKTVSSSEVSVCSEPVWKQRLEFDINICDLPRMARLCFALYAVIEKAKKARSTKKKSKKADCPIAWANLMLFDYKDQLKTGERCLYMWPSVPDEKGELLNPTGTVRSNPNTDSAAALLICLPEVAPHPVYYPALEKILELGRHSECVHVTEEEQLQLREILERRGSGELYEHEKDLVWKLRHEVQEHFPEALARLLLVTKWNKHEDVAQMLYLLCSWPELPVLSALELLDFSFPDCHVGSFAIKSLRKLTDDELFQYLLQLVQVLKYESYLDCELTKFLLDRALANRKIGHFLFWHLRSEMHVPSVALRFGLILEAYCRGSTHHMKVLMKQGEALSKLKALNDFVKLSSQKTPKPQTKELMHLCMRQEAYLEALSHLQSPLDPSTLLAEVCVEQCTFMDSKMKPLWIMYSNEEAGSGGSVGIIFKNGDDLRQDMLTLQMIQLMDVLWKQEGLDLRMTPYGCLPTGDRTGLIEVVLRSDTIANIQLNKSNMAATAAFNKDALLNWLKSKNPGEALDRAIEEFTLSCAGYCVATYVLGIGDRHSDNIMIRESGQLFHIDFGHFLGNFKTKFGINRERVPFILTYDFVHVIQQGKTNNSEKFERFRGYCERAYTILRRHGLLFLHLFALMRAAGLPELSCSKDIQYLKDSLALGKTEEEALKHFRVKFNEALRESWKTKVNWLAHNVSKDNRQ
The conditions noted are these: at 0.1 µM.

In assay [17] the target is T3, Phosphatidylinositol 4,5-bisphosphate 3-kinase catalytic subunit delta isoform (Homo sapiens). The conditions noted are these: at 1 µM.
Assay [18] concerns the target Phosphatidylinositol 4-kinase beta (Homo sapiens) (UniProt Q9UBF8). The conditions noted are these: at 0.1 µM.
Assay [19] shares this target. The conditions noted are these: at 1 µM.
The target in assay [20] is Sphingosine kinase 1 (Homo sapiens) (UniProt Q9NYA1). The conditions noted are these: at 0.1 µM.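 Further: mean percent inhibition of SPHK1 activity, measured within the GSK PKIS screening panel.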
Sequence of Sphingosine kinase 1 (Homo sapiens) (Q9NYA1 whole entry): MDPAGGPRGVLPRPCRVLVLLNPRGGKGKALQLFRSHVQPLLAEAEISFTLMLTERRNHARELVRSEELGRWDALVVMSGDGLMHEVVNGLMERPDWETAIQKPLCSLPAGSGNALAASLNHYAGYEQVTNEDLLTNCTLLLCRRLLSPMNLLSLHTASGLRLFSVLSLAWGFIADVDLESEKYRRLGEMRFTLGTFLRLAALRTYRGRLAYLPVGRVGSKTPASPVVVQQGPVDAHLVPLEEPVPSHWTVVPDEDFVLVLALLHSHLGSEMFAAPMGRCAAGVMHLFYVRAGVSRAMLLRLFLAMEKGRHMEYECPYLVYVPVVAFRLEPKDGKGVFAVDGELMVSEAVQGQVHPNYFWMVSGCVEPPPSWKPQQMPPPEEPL

Sequence of SRSF protein kinase 3 (Homo sapiens) (Q9UPE1 whole entry): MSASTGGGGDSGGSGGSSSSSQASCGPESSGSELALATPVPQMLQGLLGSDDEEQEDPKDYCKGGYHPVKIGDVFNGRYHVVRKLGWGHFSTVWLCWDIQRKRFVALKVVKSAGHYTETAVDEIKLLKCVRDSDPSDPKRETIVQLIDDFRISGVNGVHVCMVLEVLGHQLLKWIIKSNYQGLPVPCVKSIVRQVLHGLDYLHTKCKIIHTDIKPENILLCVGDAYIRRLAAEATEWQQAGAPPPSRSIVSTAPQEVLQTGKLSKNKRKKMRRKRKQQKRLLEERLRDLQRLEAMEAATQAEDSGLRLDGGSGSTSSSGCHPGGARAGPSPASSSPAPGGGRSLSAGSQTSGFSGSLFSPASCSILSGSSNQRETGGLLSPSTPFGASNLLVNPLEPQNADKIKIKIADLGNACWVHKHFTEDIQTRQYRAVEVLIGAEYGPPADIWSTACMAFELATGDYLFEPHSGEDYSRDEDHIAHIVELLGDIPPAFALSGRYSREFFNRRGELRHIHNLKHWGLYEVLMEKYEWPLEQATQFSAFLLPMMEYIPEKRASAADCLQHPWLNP
Sequence of Mitogen-activated protein kinase 11 (Homo sapiens) (Q15759 whole entry): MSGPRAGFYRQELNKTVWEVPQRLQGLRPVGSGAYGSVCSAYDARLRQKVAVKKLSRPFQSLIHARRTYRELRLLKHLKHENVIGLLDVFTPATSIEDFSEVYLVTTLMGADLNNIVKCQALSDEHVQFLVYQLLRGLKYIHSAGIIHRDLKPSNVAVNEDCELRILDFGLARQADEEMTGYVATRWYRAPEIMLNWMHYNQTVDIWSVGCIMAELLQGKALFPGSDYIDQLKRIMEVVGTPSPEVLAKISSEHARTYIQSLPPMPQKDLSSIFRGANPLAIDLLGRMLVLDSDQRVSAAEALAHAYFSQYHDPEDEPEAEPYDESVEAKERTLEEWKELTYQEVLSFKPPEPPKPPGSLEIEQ
Sequence of Mitogen-activated protein kinase 3 (Homo sapiens) (P27361 whole entry): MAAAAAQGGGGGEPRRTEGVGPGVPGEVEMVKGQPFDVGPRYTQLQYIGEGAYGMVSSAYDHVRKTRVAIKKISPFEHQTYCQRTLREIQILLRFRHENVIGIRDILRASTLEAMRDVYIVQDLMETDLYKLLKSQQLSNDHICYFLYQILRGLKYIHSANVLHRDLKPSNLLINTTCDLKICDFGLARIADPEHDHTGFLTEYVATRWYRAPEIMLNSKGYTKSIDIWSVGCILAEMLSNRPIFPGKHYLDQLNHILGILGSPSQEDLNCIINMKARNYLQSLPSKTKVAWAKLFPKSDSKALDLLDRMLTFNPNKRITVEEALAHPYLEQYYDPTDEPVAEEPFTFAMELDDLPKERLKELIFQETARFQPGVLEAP
Sequence of Phosphatidylinositol 4-kinase beta (Homo sapiens) (Q9UBF8 2-816 limits assumed): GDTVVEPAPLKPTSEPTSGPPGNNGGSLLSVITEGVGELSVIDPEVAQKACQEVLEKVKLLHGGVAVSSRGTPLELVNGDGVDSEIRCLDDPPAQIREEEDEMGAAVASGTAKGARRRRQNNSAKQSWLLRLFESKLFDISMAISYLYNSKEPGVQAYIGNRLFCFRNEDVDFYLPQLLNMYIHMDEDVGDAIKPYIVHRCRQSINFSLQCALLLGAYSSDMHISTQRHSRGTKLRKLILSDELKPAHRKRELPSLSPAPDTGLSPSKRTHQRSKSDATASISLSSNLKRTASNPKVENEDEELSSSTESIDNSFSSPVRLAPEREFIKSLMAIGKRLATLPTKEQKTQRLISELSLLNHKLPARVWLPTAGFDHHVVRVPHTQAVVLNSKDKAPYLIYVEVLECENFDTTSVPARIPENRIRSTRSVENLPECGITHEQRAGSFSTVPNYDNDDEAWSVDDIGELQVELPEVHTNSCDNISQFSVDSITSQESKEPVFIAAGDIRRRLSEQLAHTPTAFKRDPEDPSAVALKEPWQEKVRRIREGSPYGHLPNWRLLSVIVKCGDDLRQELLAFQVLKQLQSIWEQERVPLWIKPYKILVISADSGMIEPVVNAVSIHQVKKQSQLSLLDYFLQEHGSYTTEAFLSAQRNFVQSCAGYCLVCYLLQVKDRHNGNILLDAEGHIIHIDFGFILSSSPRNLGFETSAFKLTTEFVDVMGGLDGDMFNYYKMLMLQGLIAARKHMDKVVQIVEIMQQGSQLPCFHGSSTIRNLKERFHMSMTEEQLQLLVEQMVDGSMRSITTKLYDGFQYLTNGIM
Sequence of Phosphatidylinositol 4,5-bisphosphate 3-kinase catalytic subunit alpha isoform (Homo sapiens) (P42336 whole entry, canonical isoform): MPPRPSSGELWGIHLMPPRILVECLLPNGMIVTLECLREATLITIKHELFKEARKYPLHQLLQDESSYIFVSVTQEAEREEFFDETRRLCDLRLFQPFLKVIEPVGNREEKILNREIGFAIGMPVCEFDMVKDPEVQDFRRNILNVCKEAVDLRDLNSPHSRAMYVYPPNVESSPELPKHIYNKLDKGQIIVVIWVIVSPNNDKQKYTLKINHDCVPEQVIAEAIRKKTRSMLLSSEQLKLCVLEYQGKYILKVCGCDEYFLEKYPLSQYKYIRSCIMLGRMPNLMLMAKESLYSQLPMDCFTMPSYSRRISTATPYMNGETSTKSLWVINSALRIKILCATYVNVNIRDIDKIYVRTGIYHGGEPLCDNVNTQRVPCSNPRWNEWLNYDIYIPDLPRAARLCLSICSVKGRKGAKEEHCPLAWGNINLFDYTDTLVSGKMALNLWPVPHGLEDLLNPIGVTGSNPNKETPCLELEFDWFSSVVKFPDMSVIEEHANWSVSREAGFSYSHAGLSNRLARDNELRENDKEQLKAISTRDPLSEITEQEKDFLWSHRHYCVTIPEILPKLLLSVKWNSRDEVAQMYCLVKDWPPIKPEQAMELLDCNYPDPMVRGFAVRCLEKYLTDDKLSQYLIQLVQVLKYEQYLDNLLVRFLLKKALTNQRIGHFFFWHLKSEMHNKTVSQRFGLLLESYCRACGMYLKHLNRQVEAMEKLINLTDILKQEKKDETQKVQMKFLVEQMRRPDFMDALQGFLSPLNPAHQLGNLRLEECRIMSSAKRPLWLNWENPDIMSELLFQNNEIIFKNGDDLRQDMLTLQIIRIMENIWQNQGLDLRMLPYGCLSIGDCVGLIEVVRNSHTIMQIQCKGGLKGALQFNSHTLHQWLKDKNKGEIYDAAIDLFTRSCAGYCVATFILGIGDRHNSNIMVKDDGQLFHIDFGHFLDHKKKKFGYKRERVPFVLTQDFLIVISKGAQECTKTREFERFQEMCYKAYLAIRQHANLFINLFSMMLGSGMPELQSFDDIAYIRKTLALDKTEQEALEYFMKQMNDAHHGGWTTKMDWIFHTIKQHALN
Sequence of SRSF protein kinase 1 (Homo sapiens) (Q96SB4 whole entry): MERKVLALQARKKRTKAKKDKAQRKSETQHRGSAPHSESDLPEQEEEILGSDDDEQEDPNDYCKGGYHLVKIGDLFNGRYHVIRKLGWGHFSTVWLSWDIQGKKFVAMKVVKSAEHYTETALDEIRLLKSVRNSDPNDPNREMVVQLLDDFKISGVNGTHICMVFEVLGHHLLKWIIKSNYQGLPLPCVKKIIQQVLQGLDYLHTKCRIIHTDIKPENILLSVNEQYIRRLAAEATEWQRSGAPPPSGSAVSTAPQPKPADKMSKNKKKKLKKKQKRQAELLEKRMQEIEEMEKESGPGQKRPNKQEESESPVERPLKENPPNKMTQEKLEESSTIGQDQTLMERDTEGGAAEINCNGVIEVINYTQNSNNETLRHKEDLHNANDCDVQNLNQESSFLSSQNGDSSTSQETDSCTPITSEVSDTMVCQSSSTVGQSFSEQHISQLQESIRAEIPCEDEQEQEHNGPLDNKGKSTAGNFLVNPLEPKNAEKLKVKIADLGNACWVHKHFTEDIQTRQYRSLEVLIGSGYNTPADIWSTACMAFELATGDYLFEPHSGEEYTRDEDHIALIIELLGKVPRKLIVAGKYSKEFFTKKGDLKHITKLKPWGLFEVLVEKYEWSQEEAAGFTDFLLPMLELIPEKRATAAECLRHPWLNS
Sequence of Mitogen-activated protein kinase 14 (Homo sapiens) (Q16539 whole entry): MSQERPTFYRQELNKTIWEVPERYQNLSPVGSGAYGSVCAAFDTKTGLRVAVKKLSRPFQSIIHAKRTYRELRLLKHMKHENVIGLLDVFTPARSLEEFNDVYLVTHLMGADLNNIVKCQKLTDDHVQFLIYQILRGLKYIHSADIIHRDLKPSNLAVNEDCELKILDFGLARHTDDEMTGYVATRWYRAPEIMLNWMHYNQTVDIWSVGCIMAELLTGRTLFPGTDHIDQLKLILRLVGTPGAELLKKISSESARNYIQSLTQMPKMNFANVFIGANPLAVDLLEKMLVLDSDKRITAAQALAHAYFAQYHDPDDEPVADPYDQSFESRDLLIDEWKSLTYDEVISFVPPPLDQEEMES

For the compound `O=S(=O)(CCOCc1ccc(-c2ccc3ncnc(Nc4ccc(OCc5cccc(F)c5)c(Cl)c4)c3c2)o1)c1ccccc1`, the inhibition (commonly the relative decrease from the control value, in per cent) is 1.69% in [1]; -0.89% in assay [2]; 1.24% in assay [3]; 0.07% in assay [4]; 0.7% in [5]; -0.78% in [6]. Moreover, the inhibition was -0.75% in assay [7]; 1.66% in [8]; 1.53% in assay [9]; 1.14% in assay [10]; 4.2% in assay [11]; -2.76% in [12]. In addition, the inhibition in assay [13] is -1.54%; in assay [14], 1.05%; in assay [15], 12.9%; in assay [16], 0.99%; in assay [17], 10.1%; in [18], 0.56%. Moreover, the inhibition is 0.4% in assay [19] and 1.08% in assay [20].

Regarding `CCOc1nccc2c1nc(-c1nonc1N)n2CC`, the inhibition in assay [1] is 3.56%; in [2], 0.36%; in assay [3] it was 4.21%; in assay [4] it was -6.67%; in assay [5], 6.06%; in assay [6], 3.87%. Moreover, the inhibition in [7] was 7.56%; in [8] it was 2.58%; in [9] it was 2.91%; in assay [10] it was 0.94%; in assay [11], 3.14%; in [12] it was 0.65%. Besides, the inhibition stood at 6.12% in [13]; 2.9% in [14]; 1.35% in [15]; 0.56% in assay [16]; 0.99% in [17]; 7.22% in assay [18]. For the same compound, the values for the inhibition in assay [19] and in assay [20] were 0.43% and 0.81%, respectively.

As to `CCS(=O)(=O)c1ccc(OC)c(Nc2nccc(N(C)c3ccc4c(C)n[nH]c4c3)n2)c1`, the inhibition in assay [1] was 4.25%; in assay [2] it was -3.37%; in assay [3] it was -0.4%; in assay [4] it was 5.92%; in assay [5] it was 8.09%; in assay [6], 3.01%. For the same compound, the inhibition was 3.67% in assay [7]; 4.71% in [8]; 2.73% in [9]; 2.34% in [10]; 3.12% in assay [11]; -3.64% in [12]. In addition, the inhibition in [13] is -4.44%; in assay [14], 4.66%; in assay [15], 3.7%; in assay [16], 2.01%; in assay [17], 2.75%; in assay [18], 0.2%. Moreover, the inhibition in assay [19] was -1.28%; in [20] it was 4.16%.

Take `CN(C)CCCn1c(-c2nonc2N)nc2cnccc21`: the inhibition is 2.88% in assay [1]; -1.86% in assay [2]; -1.05% in assay [3]; 5.93% in [4]; 12.9% in assay [5]; 3.87% in assay [6]. Further, the inhibition in assay [7] is 8.3%; in [8], 1.23%; in [9], 4.99%; in assay [10], 3.33%; in assay [11], 3.42%; in assay [12], -2.65%. The inhibition was -4.44% in assay [13]; 2.84% in assay [14]; 5.05% in assay [15]; 1.95% in [16]; 4.09% in assay [17]; 0.95% in assay [18]. The inhibition in assay [19] worked out at 3.34%; in assay [20], 2.52%.

As to `CC(C)c1ccc2c(c1)NC(=O)/C2=N/Nc1ccc(S(N)(=O)=O)cc1`, the inhibition is -0.93% in assay [1]; -0.91% in assay [2]; -3.87% in [3]; 0.75% in assay [4]; -0.04% in [5]; -1.84% in assay [6]. Further, the inhibition was 3.37% in assay [7]; -0.12% in assay [8]; -0.88% in [9]; 0.48% in assay [10]; 0.63% in assay [11]; -0.89% in assay [12]. The inhibition in [13] is -0.94%; in assay [14], 0.32%; in assay [15] it was 1.8%; in assay [16] it was 0.64%; in assay [17], 0.71%; in assay [18], 0.05%. Also, the inhibition worked out at 0.24% in assay [19] and 0% in assay [20].

On to `COC(=O)c1cncc(/C=C/c2c(C)cc(O)cc2C)c1`, for which the inhibition in assay [1] was found to be 3.36%; in assay [2], 1.31%; in assay [3] it was 1.48%; in [4], 1.5%; in assay [5], 5.57%; in assay [6], 0.99%. For the same compound, the inhibition in assay [7] is 3.92%; in assay [8] it was 1.59%; in assay [9] it was 4.29%; in [10] it was -1.81%; in assay [11], 1.22%; in assay [12], 0.45%. Moreover, the inhibition in [13] worked out at 2.47%; in assay [14], 2.59%; in assay [15] it was 2.56%; in assay [16], 3.23%; in assay [17], 2.23%; in [18], 2.65%. Besides, the inhibition came to 0.11% in assay [19] and 2.52% in assay [20].

As to `Cc1cc(O)cc(C)c1/C=C/c1cncc(C(=O)N(C)C)c1`, the inhibition in [1] was found to be 2.75%; in assay [2] it was 1.6%; in [3], 2.35%; in [4], 5.83%; in assay [5], 7.03%; in assay [6], 3.38%. For the same compound, the inhibition in assay [7] is 8.48%; in [8], 1.6%; in assay [9], 3.68%; in assay [10], 4.71%; in assay [11], 2.68%; in [12], -0.98%. The inhibition in assay [13] was -1.41%; in assay [14], 1.77%; in assay [15] it was 0.49%; in assay [16], 1.59%; in assay [17], 1.73%; in assay [18], -2.1%. Further, the inhibition in assay [19] is 0.47%; in assay [20] it was -0.11%.

The values are drawn from ChEMBL document CHEMBL1961873, “Compounds: GSK PKIS; Assays: Nanosyn kinase panel” (2012).
